# Calls of active or inactive are those of the source. No rule for the calls is given here.
# Tested on: Phorbol Ester
# Assay: selectivity profiling over binding targets, CYP450 – biochemical, Ricerca HitProfilingScreen, selectivity assay for S1P3 agonist project, profiling panel (AID 540351)
# Conditions: Ricerca receptor/enzyme binding panel plus CYP450, at 30 µM, stronger effect = higher value
structure (smiles),measurement,value
O=C(c1cc(C2CC2)on1)N(C1CCCCC1)C1CCCCC1,inhibition,-19% (inactive)

# Source: PubChem BioAssay AID540351 (The Scripps Research Institute Molecular Screening Center, 2011)
